tested on: Pseudomonas aeruginosa PA14 wild type; assay: respiration area under curve with compound as sole nitrogen source, 24 h (OmniLog AUC (arbitrary units)); higher = more respiration / better utilisation as nitrogen source
Description: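 Biolog Phenotype MicroArray plates PM6-PM8: each di/tripeptide is the sole nitrogen source (IF-0 medium with succinate/ferric citrate and dye mix A). Tetrazolium reduction was read in the OmniLog every 15 min for 24 h at 37°C and summarised as area under the respiration curve (arbitrary units). The paper counts values below 2000 as no respiration and above 8000 as solid respiration. Replicate datasets are averaged.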

Row | Structure (SMILES) | respiration area under curve
1 | CC(C)C[C@@H](NC(=O)CNC(=O)CN)C(=O)O (plate: PM8) | 5880 (active)
2 | CC(C)C[C@H](NC(=O)CNC(=O)CN)C(=O)O (plate: PM8) | 10400 (active)
